HSF-1 act – HSF-1 activators, primary screen, NIH3T3-HGL cells, MG132 stress, luminescence, single point; NIH3T3-HGL HSF-1 luciferase reporter, 8 h; 100% = twice DMSO control signal; activation, % at 9 µM; 1.7% of 300,000 active;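 active = mean replicate activation of at least 50% with a set share of replicates each reaching 50%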;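 note: 0% = median of the neutral control wells and 100% = twice that signal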
FXN GAA850 act – FXN promoter activators, primary screen, cell-based, luciferase luminescence, HEK293 lucGAA850 | HEK293 lucGAA850 FXN promoter luciferase reporter, 24 h; percent of 10 µM SAHA response | activation, % at 6 µM | 0.56% of 360,000 active | AID 540364, 2011;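 active = activation above the average of all compounds screened plus 3 SD, cutoff fixed separately per campaign, cut at about 7.5% in these data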;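 note: 0% = DMSO wells and 100% = 10 µM SAHA wells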
AHR act – AHR activators, primary screen, cell-based, luminescence, luciferase reporter, human. Aryl hydrocarbon receptor (Homo sapiens), P35869. AHR-responsive luciferase reporter cells. activation, % at 5 µM. 2.5% of 320,000 active. AID 2796, 2010; in the data active = activation above about 47%;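 note: 0% = vehicle wells and 100% = reference agonist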
Target sequence (P35869 whole entry, looked up): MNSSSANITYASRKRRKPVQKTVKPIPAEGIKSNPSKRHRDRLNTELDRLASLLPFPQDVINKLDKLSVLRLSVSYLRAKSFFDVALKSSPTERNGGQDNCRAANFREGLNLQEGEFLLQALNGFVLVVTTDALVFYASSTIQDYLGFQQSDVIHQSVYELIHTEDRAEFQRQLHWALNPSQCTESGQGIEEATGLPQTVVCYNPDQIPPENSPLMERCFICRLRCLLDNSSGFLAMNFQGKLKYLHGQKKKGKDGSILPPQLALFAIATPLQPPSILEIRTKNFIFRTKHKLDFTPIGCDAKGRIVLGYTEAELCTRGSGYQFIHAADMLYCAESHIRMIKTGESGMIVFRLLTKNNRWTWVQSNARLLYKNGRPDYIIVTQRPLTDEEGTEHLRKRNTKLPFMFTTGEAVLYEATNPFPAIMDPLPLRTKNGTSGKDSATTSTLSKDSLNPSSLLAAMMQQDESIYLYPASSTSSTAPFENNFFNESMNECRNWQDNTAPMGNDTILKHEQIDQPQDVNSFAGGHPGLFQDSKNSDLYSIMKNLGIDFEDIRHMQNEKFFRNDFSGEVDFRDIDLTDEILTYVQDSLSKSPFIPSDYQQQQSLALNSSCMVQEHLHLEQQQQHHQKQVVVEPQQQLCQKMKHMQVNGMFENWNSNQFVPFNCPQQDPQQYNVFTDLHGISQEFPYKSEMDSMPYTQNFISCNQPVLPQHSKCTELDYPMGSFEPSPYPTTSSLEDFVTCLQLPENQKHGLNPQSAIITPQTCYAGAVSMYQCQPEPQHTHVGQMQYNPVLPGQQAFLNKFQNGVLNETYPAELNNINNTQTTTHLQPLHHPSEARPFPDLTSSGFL
HSF1 inhib – HSF1 inhibitors in luciferase reporter cells, primary screen, cell-based, NIH3T3, luminescence; NIH3T3-HGL HSE-luciferase, MG132-induced, luminescence 8 h; stronger effect = lower value; activity change, negative = inhibition, % at 7.5 µM (by protocol); 0.77% of 300,000 active; AID 2098, 2009;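 active = more than half of replicate wells show activity change below -50%, luminescence cut by over half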;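 note: luciferase reports HSF-1 transcriptional activity via heat shock element; 0% = median of DMSO wells and -100% = zero luminescence signal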
Active calls of the source: *; nt = not tested or not shown. Sampled rows, rich in hits. Any-hit rate of the full collection: about 4.6%.

SMILES | HSF-1 act | FXN GAA850 act | AHR act | HSF1 inhib
COc1ccc(C(=O)Nc2ccc(OCc3ccccc3)cc2)cc1[N+](=O)[O-] | -67.0 | -1.7 | -3.1 | -60.7*
CCOC(=O)C1CCCN(CCC(=O)Nc2cc(OC)ccc2OC)C1 (centres undefined) | -61.6 | -0.2 | -1.5 | -51.5*
Nc1nc(SCC(=O)c2ccc(F)cc2)n[nH]1 | 0.9 | 4.9 | 0.3 | -3.7
C/C(CC(=O)Nc1cccc2c1CCCC2)=N\NC(=O)c1cccc2ccccc12 | 1.1 | -1.7 | 7.8 | 4.3
CC1CCC(NC(=O)C(=O)Nc2ccc3c(c2)OCO3)CC1 (centres undefined) | 34.1 | 2.4 | 49.4* | 20.6
Cc1c(-c2nc(-c3ccc(C(F)(F)F)cc3)no2)n(C)oc1=O | 35.6 | 2.7 | 101.2* | 17.0
Cc1cccc(NC(=O)CSc2c3c(nc4ccccc24)CCC3)n1 | 8.6 | -1.5 | 32.3 | 15.9
Cn1c(NC(=O)/C=C\c2ccccc2)cc(=O)n(C)c1=O | 15.2 | 6.7 | 49.8* | 1.6
COc1cc(/C=N/NC(=O)c2cc(-c3ccccc3)sc2N)cc(OC)c1OC | -6.6 | nt | 49.3* | 4.7
Cc1cccc(NC(=O)CSc2ccc(-c3cccnc3)nn2)c1 | -3.5 | -2.0 | 50.0* | -4.0
COC(=O)c1cn(CCOc2ccc(C)cc2)c2ccccc12 | 100.0* | -2.8 | 3.0 | 45.2
Cc1cc(=O)[nH]c(SCC(=O)Nc2nnc(CC(C)C)s2)n1 | 0.0 | 2.3 | 0.5 | 0.5
O=C(OCCN1C(=O)c2ccccc2C1=O)c1ccc(S(=O)(=O)N2CCCCCC2)cc1 | 7.2 | 1.3 | 1.3 | -2.8
Cc1nc2scc(C)n2c(=O)c1S(=O)(=O)NCC1CCN(Cc2ccc(Cl)cc2)CC1 | -4.7 | -1.1 | -1.4 | 1.0
O=[N+]([O-])c1cccc(-c2nc(-c3ccccc3)no2)c1 | 56.1* | 2.3 | 57.6* | 29.9
Cc1sc2c(c1C)C(=O)NC(c1cccc(O)c1)N2 (centres undefined) | 26.1 | nt | 54.9* | 9.5
Cc1cccc(C)c1OCc1cc(C(=O)N2CCN(c3ccc(F)cc3)CC2)no1 | 69.9* | 3.5 | 15.8 | 62.7
CCN(CC)C(=O)C1=C(C)N(CCCN2CCCC2=O)C(=O)C(CC(=O)NCCc2ccccn2)C1 (centres undefined) | nt | 0.6 | nt | nt
O=C(/C=C/c1ccc(Cl)cc1Cl)N(Cc1ccc(Cl)cc1)C1CCS(=O)(=O)C1 (centres undefined) | 27.1 | 0.3 | 4.5 | 8.4
COc1ccc(C(=O)Nn2c(SCC(=O)NCc3ccco3)nc3ccccc3c2=O)cc1 | -75.9 | -7.0 | -1.6 | -75.1*
CCn1c(O)c(N=NC(=O)c2cccs2)c2ccccc21 | 63.3* | 2.2 | 42.1 | 19.0
Cc1cc(C)cc(NC(=S)NC(=O)CCN2C(=O)c3ccccc3C2=O)c1 | -16.8 | -1.7 | 18.4 | -5.9
Cc1cc2c3c(c1)C1(C(=O)N3C(C)(C)CC2C)C(C#N)=C(N)Oc2cc(O)ccc21 (centres undefined) | 67.1* | 0.1 | 5.7 | 23.7
C[n+]1c(/C=C/c2ccc3c(c2)OCO3)ccc2ccccc21 | -76.1 | -2.2 | 9.2 | -71.9*
Oc1ccc(/C=N/NC(=S)Nc2cccnc2)cc1 | 12.0 | 3.4 | 53.7* | 9.7
SMILES | HSF-1 act | FXN GAA850 act | AHR act | HSF1 inhib
O=C(CN1C(=O)CCC1=O)Nc1nc(-c2ccc(Cl)s2)cs1 | 0.0 | 2.2 | 77.9* | 2.4
CCOc1ccccc1CNC(=O)CCn1ccc2cc(S(=O)(=O)N3CCCCC3)ccc21 | -80.3 | 5.1 | 1.7 | -73.3*
Cn1c2c(c(=O)n(C)c1=O)C(CC(=O)Nc1ccccc1F)C(=O)N2 (centres undefined) | 1.4 | 1.9 | 0.9 | -0.3
C/C(=N\NC(=O)c1cccc(S(=O)(=O)N2CCOCC2)c1)c1ccc(OC(F)F)cc1 | -9.9 | 1.1 | 2.5 | -7.4
O=C/C(=C\Nc1ccc(Br)cc1)c1nc2ccccc2o1 | 8.3 | 1.3 | 49.0* | 1.0
Cc1cc(NC(=O)c2ccc(C)c(C)c2)no1 | 61.0* | 6.1 | -2.6 | 18.5
COCCSc1nnc(NC(=O)CS(=O)(=O)c2ccccc2)s1 | -18.9 | 0.2 | -0.8 | -2.5
CC(C)c1ccc(NNC(=O)C2CCC2)cc1 | -26.2 | 2.8 | 49.3* | -19.0
COc1cc(NC(=O)c2ccc3c(c2)OCO3)ccc1NC(=O)C(C)C | -3.3 | 2.0 | 15.7 | -4.1
CC(C)CC(NC(=O)C1CCCCC1)C(=O)N1CCN(c2ccccn2)CC1 (centres undefined) | 8.8 | -1.4 | -0.8 | -3.8
C=CCN1C(=O)C(C)(C)N(C(C)=O)c2ccccc21 | 9.0 | 0.5 | -2.0 | -8.1
COC(=O)c1ccc(CSc2nnc(-c3ccncc3)o2)cc1 | 2.2 | 0.1 | 0.7 | -0.8
CC(NC(=O)COC(=O)CCc1nc(=O)c2ccccc2n1C)c1ccccc1 (centres undefined) | 2.4 | 0.2 | -1.6 | -8.1
O=C1/C(=C/c2ccco2)CCC1C1CCCC1 (centres undefined) | 61.0* | -1.0 | -3.3 | 42.3
CCCn1cnc2cc(NCc3ccc(Br)cc3)ccc21 | 37.5 | 5.2 | 86.9* | 24.4
